Molecules are shown by their SMILES. The whole screen tested about 400,000 compounds, of which about 2,100 (0.53%) were called active. Not shown: some 14% with an inconclusive outcome. The rule behind the calls is not given here. The full list was thinned out, with actives kept by preference.

For the assay, the target named is Ataxin-2 (Homo sapiens) (UniProt Q99700). Kind of assay: qHTS for Inhibitors of ATXN expression. The assay is classed as functional. A general note: In qHTS, concentration-response curves come from the screen itself.
Ataxin-2 (Homo sapiens), sequence (Q99700 whole entry): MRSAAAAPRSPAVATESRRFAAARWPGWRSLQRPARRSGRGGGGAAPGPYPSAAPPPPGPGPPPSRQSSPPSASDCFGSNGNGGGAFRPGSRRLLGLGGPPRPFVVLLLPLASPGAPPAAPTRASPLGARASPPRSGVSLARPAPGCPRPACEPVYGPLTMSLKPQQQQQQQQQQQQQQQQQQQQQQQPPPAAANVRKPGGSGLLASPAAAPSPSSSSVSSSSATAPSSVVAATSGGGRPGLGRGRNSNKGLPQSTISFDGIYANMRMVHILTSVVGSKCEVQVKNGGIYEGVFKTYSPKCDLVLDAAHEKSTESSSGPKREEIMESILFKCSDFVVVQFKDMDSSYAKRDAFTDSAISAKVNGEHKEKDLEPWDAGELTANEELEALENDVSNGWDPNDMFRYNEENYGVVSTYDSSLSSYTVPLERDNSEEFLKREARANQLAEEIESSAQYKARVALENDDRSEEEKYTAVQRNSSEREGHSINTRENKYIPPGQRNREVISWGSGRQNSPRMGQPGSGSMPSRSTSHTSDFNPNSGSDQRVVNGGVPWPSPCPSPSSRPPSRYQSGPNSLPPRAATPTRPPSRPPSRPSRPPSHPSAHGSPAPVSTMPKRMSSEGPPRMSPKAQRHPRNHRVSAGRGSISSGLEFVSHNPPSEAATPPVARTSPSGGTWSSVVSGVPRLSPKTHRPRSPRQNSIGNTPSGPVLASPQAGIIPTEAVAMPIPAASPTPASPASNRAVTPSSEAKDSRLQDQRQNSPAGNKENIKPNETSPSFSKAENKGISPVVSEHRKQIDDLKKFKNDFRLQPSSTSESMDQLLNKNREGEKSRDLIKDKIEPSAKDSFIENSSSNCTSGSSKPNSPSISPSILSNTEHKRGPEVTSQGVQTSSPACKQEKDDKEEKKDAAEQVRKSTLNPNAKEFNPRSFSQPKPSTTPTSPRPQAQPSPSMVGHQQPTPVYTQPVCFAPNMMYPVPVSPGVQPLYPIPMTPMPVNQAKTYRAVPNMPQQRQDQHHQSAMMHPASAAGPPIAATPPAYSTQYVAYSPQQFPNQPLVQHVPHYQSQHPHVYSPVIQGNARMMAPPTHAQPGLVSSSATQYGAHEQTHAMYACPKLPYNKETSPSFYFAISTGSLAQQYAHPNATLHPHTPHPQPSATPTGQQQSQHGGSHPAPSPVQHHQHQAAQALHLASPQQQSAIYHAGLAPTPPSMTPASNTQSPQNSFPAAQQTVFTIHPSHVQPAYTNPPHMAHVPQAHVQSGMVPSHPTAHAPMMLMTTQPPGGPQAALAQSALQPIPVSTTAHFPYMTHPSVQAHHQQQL
Consider `COc1ccc(/C=N/NC(=O)c2sccc2C)c2ccccc12`, for which the Potency entry is “inactive”.

For the compound `COc1cccc(CNC(=O)CCS(=O)(=O)c2ccccc2Cl)c1`, the Potency result was “inactive”.

For `CC(=O)Nc1scc(C)c1-c1nc2ccccc2s1`, the Potency entry is “inactive”.

As for `Cc1ccc(CNC(=O)c2sc3nc(-c4ccc(F)cc4)ccc3c2N)cc1`, the Potency entry is “inactive”.

As to `C#CCOCCOCCOCCNc1nc(N2CCN(C(=O)CCCCCCCCCCNC(=O)[C@H](CCCCN)n3cc(C)nn3)CC2)nc(N2CCN(C(=O)CCCCCCCCCCNC(=O)[C@@H]([C@H](C)O)n3cc(C)nn3)CC2)n1`, the Potency was 22.4 µM (active).

With `CC(=O)c1ccc(NC(=O)CCCN2C(=O)/C(=C/C(C)=C/c3ccccc3)SC2=S)cc1`, the Potency is 25.1 µM (active).

As to `NCCCCCCNS(=O)(=O)c1cccc2c(Cl)cccc12`, the Potency was 39.8 µM (active).

Regarding `CN1C=CC(=C[N+](=O)[O-])N(C)C1=O`, the Potency was 17.8 µM (active).

On to `CCCCNc1c(-c2ccc(SC(C)CC)cc2)nc2cnccn12` (stereo not drawn), for which the Potency result was “inactive”.

For `O=C(N/N=C\c1cc(Br)ccc1O)c1ccc(S(=O)(=O)N2CCCCC2)cc1`, the Potency entry was “inactive”.

Regarding `O=C(c1cccc(Cl)c1)N1CCC(=O)N(C(COCc2cccc(Cl)c2)Cc2ccccc2)CC1` (stereo not drawn), the Potency is 35.5 µM (active).

In the case of `O=C(c1cc(Br)ccc1O)N1CCN(S(=O)(=O)Cc2ccccc2)CC1`, the Potency result was “inactive”.

Turning to `CSc1ncc(C(=O)Nc2ccccc2Cl)c(C)n1`, the Potency result is “inactive”.

For `CC(NC(=O)OC(C)(C)C)C(=O)NC(CCC(=O)OCc1ccccc1)C(N)=O` (stereo not drawn), the Potency result was “inactive”.

In the case of `COc1ccc(/C=C/C(=O)C2C(=O)C=C(C)OC2=O)cc1O` (stereo not drawn), the Potency entry was “inactive”.

For the compound `COc1cc2ccc(=O)oc2c(O)c1OCC=C(C)C`, the Potency entry is “inactive”.

As for `O=C(O)CCC(=O)N1CCN(c2nc(-c3ccccc3)c3ccccc3n2)CC1`, the Potency result is “inactive”.

With `COc1ccccc1CCn1cnc(Cc2ccccc2)c1C(C)C`, the Potency was 39.8 µM (active).

As for `COc1ccc2nc(N3CCCCC3)c(C#N)cc2c1`, the Potency entry was “inactive”.

For the compound `CCN(CC)c1ccc2cc(-c3nnc(-c4ccccc4)o3)c(=O)oc2c1`, the Potency entry is “inactive”.

On to `O=C(Oc1cc(=O)oc2c1c(=O)n1c3c(cccc23)CC1)c1ccccc1`, for which the Potency result was “inactive”.

Turning to `COc1ccc(-c2nnc(C3CCN(S(=O)(=O)c4ccccc4)CC3)o2)cc1`, the Potency is 26.7 µM (active).

Consider `CCN(CC)c1ccc2cc(C(=O)NNC(=O)c3ccc(S(=O)(=O)N4CCCCC4)cc3)c(=O)oc2c1`, for which the Potency result was “inactive”.

As to `Fc1cccc(/C=N/Nc2cc(N3CCOCC3)ncn2)c1`, the Potency entry is “inactive”.

For `Fc1ccc(N2CCN(C(S)=NCc3ccco3)CC2)cc1`, the Potency result is “inactive”.

In the case of `COc1ccccc1N=C(NS(=O)(=O)c1ccc(C)cc1)c1ccccc1`, the Potency entry is “inactive”.

For `COc1ccc2sc(-c3ccc(N(C)C)cc3)c(C#CC(C)(C)O)c2c1`, the Potency result was “inactive”.

On to `O=C1C=C(N(CCO)Cc2ccccc2)c2ccccc2C1=O`, for which the Potency is 29.9 µM (active).

Take `NC(=O)c1c(NC(=O)c2ccc(S(=O)(=O)N3CCOCC3)cc2)sc2c1CCCCC2`: the Potency result was “inactive”.

For the compound `C=CC[C@H](CC(=O)N(CCO)Cc1ccccc1)C(=O)N[C@H](COC(=O)[C@@H](CC=C)Cc1ccc(F)cc1)Cc1ccccc1`, the Potency was 22.4 µM (active).

`C#CCOCCOCCOCCNc1nc(N2CCN(C(=O)CCCCCCCCCCNC(=O)Cn3cc(CCCCCN)nn3)CC2)nc(N2CCN(C(=O)CCCCCCCCCCNC(=O)[C@@H]([C@H](C)O)n3cc(C)nn3)CC2)n1`: the Potency is 28.2 µM (active).

For `O[C@H]1CN(CC2CCCCC2)[C@@H](c2ccc(Cl)cc2)C[C@@H]1n1cc(C2CC2)nn1`, the Potency is 20 µM (active).

For the compound `CCCc1c(-c2ccc(Cl)cc2)ncn1Cc1ccccc1OC`, the Potency is 44.7 µM (active).

In the case of `CCOCCCn1/c(=N/C(=O)c2cccnc2)c(C(=O)OCC)cc2c(=O)n3ccccc3nc21`, the Potency result is “inactive”.

Regarding `O=C1NC[C@H](CCCCN2C[C@H](Cc3ccccc3)N(CCc3ccccc3)C(=O)C2=O)N(CCC2CCCCC2)C1=O`, the Potency was 20 µM (active).

For the compound `O=C(N/N=C/c1ccc2nccnc2c1)c1ccc(Br)cc1`, the Potency result is “inactive”.

Turning to `Nc1cc(Cl)nc(N/N=C/c2c(O)ccc3ccccc23)n1`, the Potency result is “inactive”.

As for `COc1ccccc1CNC(=O)CCC1N=C2c3ccccc3N=C(SCc3ccc(C)cc3C)N2C1=O` (stereo not drawn), the Potency is 17.8 µM (active).

Regarding `COc1cccc2c(=O)c3c(cnn3C)n(C)c12`, the Potency entry was “inactive”.

With `C/C(=N\NC(=O)c1c[nH]c2ccccc12)c1ccccn1`, the Potency result is “inactive”.

As to `CC(C)(C)c1cc(CP(=O)(c2ccccc2)c2ccccc2)cc(C(C)(C)C)c1O`, the Potency entry is “inactive”.

`Cc1ccc2nc(N3CC(C)OC(C)C3)nc(-c3ccccc3)c2c1` (stereo not drawn): the Potency entry is “inactive”.

In the case of `CCOc1ncccc1C(=O)OCC(=O)NC(=O)NC(C)C`, the Potency result is “inactive”.

Turning to `COc1cccc(C(c2nnnn2C2CCCC2)N2CCN(C/C=C/c3ccccc3)CC2)c1OC` (stereo not drawn), the Potency was 17.8 µM (active).

As to `Cc1nc2nc(-c3ccc(Cl)cc3)cn2nc1C`, the Potency entry was “inactive”.

`Fc1ccc(-n2c(S)nnc2-c2ccc3ccccc3n2)cc1Cl`: the Potency entry was “inactive”.

As to `CN=C(S)Nc1ccc(OCc2ccccc2)cc1`, the Potency entry is “inactive”.

Consider `c1ccc(-c2c(-c3ccccc3)n(Cc3ccco3)c3ncnc(NCCCn4ccnc4)c23)cc1`, for which the Potency is 25.1 µM (active).

On to `COC(=O)C1CCN(C(=O)COC(=O)c2ccc(N3CCCC3=O)cc2)CC1`, for which the Potency result is “inactive”.

For the compound `CCOc1ccccc1NC(=O)c1cc(SC)ccc1Cl`, the Potency result is “inactive”.

For `CN(C)CCNC(=O)c1cccc(-c2cnc3c(NC=O)cc(-c4ccc(F)cc4)cn23)c1`, the Potency is 35.5 µM (active).

With `CC(C)(C)OC(=O)NCC(=O)Oc1cc2oc(=O)cc(-c3ccccc3)c2cc1Cl`, the Potency entry was “inactive”.

Turning to `CC(=O)c1ccc(N2C(=O)[C@@H]3[C@H](C2=O)[C@H]2c4ccccc4C=NN2[C@@H]3C(C)=O)cc1`, the Potency result is “inactive”.

`N=c1c(C(=O)NCc2ccc(F)cc2)cc2c(=O)n3ccccc3nc2n1Cc1cccnc1`: the Potency result was “inactive”.

Turning to `Cc1c(/N=C2\C=CC(=O)c3ccccc32)c(=O)n(-c2ccccc2)n1C`, the Potency entry was “inactive”.

`CCCCCCNC(=O)O[C@H]1Cn2c(=O)n(CCCCCC)c(=O)n2[C@@H]2CN(S(=O)(=O)c3ccc(C)cc3)C[C@]12O`: the Potency was 25.1 µM (active).

With `N#CCc1nc(C(c2ccccc2)c2ccccc2)no1`, the Potency entry is “inactive”.

On to `CCN1C=C(C(=O)OC)C(c2cccc(C)c2)C(C(=O)OC)=C1`, for which the Potency entry is “inactive”.

Turning to `C=CCNC(=O)/C(C#N)=C/c1c(N2CCN(c3ccccc3)CC2)nc2c(C)cccn2c1=O`, the Potency entry was “inactive”.

`CCc1cc2c(COC(=O)CCNS(=O)(=O)c3cccc(C(F)(F)F)c3)cc(=O)oc2cc1O`: the Potency result is “inactive”.

As for `COc1ccc(-n2nc3c(N4CCCC(C(=O)NCc5ccc(C)cc5)C4)nnc(C)c3c2C)cc1` (stereo not drawn), the Potency is 17.8 µM (active).

As to `CC(C)C1Cc2c(sc3ncnc(NN)c23)CO1` (stereo not drawn), the Potency entry was “inactive”.

With `CN(C)c1ccc(/C=c2\c3cc([N+](=O)[O-])ccc3n3c2cc(-c2ccccc2)[n+]3C)cc1`, the Potency is 31.6 µM (active).

For the compound `Cc1ccc(C(=O)OCn2ncc(Cl)c(Cl)c2=O)cc1`, the Potency was 20 µM (active).

For the compound `Cc1ccc(S(=O)(=O)N2CCCCC2)cc1C(=O)N(C)CC(=O)Nc1ccc(Cl)c(C(F)(F)F)c1`, the Potency was 35.5 µM (active).

For the compound `Cc1ccc(-c2ncns2)cc1`, the Potency entry was “inactive”.

For the compound `C/C(=N\Nc1nc2ccccc2s1)c1ccc(Br)s1`, the Potency entry is “inactive”.

For the compound `CCN(CC)c1ccc(/C=C2\CCC(/C=N/NC(=O)c3ccc(=O)n(C)c3)=C2N2CCOCC2)cc1`, the Potency result was “inactive”.

Consider `COC(=O)c1c(NC(=O)c2ccc(S(=O)(=O)N3CC(C)OC(C)C3)cc2)sc2c1CCN(C)C2` (stereo not drawn), for which the Potency result is “inactive”.

For the compound `COCCn1c(N)c(C(=O)NCc2cccs2)c2nc3ccccc3nc21`, the Potency entry was “inactive”.

With `CCc1ccccc1N(CC(=O)NC(C)(C)CC)C(=O)CCC(=O)Nc1nccs1`, the Potency entry was “inactive”.

As for `Cc1ccc(C(=O)CC(=O)c2ccc(C)cc2O)cc1`, the Potency result is “inactive”.

On to `CN1CCN(c2ccc(-c3cc(NC=O)c4ncc(-c5ccc(F)c(Cl)c5)n4c3)cc2)CC1`, for which the Potency entry was “inactive”.

With `CC(C)c1ccccc1NC(=O)CN1C(=O)c2cccc3cccc1c23`, the Potency result was “inactive”.

For `CCC(=O)Nc1ccc(NC(=O)CSc2nnnn2Cc2ccccc2)cc1C`, the Potency entry is “inactive”.

In the case of `CC/N=c1\scc(-c2ccc(F)cc2)n1/N=C/c1ccccn1`, the Potency entry was “inactive”.

For `O=C(CCCc1c[nH]c2ccccc12)Nc1ccc2ccccc2c1`, the Potency result is “inactive”.

Take `N#Cc1c(N)n(CCCN2CCOCC2)c2nc3ccccc3nc12`: the Potency entry is “inactive”.

In the case of `CC(C)(C)NC(=O)C(c1ccncc1)N(C(=O)C1CSC(=O)C1)c1ccccc1` (stereo not drawn), the Potency result was “inactive”.

For `Cn1c(=O)[nH]c(=O)c2c1nc(N1CCCCCC1)n2Cc1cccc2ccccc12`, the Potency is 44.7 µM (active).

Regarding `CN(/N=C/c1cc(Br)cc(Br)c1O)c1cccc(C(F)(F)F)n1`, the Potency result is “inactive”.

As to `CNS(=O)(=O)c1ccc2c3c(cccc13)C(=O)N2C`, the Potency result is “inactive”.

On to `O=c1cc(-c2ccccc2)[nH]n1-c1ccc([N+](=O)[O-])cc1`, for which the Potency was 20 µM (active).

For `O=[N+]([O-])c1ccccc1Oc1ncccc1[N+](=O)[O-]`, the Potency was 8.91 µM (active).

`CCOc1ccc(C(=O)C2CCN(C(=O)c3ccc([N+](=O)[O-])cc3)CC2)cc1`: the Potency entry is “inactive”.

On to `C=CCN1C(=O)/C(=C/c2ccc(O)cc2)S/C1=N/c1nccs1`, for which the Potency entry was “inactive”.

Consider `Cc1ccc(-c2csc(N3CCN(CCCn4c(-c5ccncc5)nc5ccccc54)CC3)n2)cc1`, for which the Potency was 35.5 µM (active).

For the compound `COc1ccc(-c2c(C)c3ccc(O)c(CN4CCOCC4)c3oc2=O)cc1OC`, the Potency result was “inactive”.

`CCOC(=O)/C(=C\c1ccccc1)C(=O)CCN1CCOCC1`: the Potency is 42.3 µM (active).

As to `CCCn1nc(NC(=O)c2ccco2)c2cc3ccc(C)cc3nc21`, the Potency entry was “inactive”.

As for `CCOCCCNC(=O)C(NC(=O)c1ccc2c(c1)OCO2)c1ccc(Cl)cc1` (stereo not drawn), the Potency entry is “inactive”.

Turning to `Brc1ccccc1C1CC(c2ccccc2)=Nc2ccccc2N1` (stereo not drawn), the Potency entry is “inactive”.

For `COc1ccc(-n2c(NC(=O)c3ccco3)c(C#N)c3nc4ccccc4nc32)cc1`, the Potency entry is “inactive”.

`CCCCC[C@@H](C)N1C[C@@H](COCc2ccccc2)Oc2cc(N3CC[C@H](N(C)C)C3)ccc2S1(=O)=O`: the Potency was 31.6 µM (active).

With `COc1ccc(CNC(=O)C(=O)NCC2OCCN2S(=O)(=O)c2cccs2)cc1` (stereo not drawn), the Potency result was “inactive”.

With `O=C(CCl)N(Cc1cccc([N+](=O)[O-])c1)c1cccc(Cl)c1`, the Potency was 2.67 µM (active).

For the compound `c1csc(CNc2nc(Oc3ccncc3)c3sccc3n2)c1`, the Potency entry is “inactive”.

Take `CN1CCN(C(=O)/C=C/c2ccc([N+](=O)[O-])o2)CC1`: the Potency was 8.91 µM (active).
